# Compounds with a hit are over-represented: about 8% of the library has one in this group of screens.
# KB-3-1 cytotox – kills parental KB-3-1 adenocarcinoma cells. KB-3-1 viability, CellTiter-Glo ATP luminescence, 72 h. 400,000 tested, 1.4% active. Potency, µM (highest dose often 46.1 µM), actives largely listed as cytotoxic; note: % is set by controls: 0 for no effect and ±100 for the full control effect; nearly all actives have a fitted effect of over 60% in size
#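 Luminescent ATP read-out (CellTiter-Glo) measures survival of drug-naive KB-3-1 cells after 72 h compound exposure at 37 °C. Titration series was screened from lowest to highest concentration, with DMSO vehicle plates as background controls.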
# KB-V1 cytotox – KB-V1 MDR subline cytotoxicity. KB-V1 MDR cells viability, CellTiter-Glo, 72 h. Potency, µM (titrated, usually from 46.1 µM), actives largely listed as cytotoxic. 400,000 tested, 3.4% active. AID 1347076; note: % is set by controls: 0 for no effect and ±100 for the full control effect; nearly all actives have a fitted effect of over 60% in size
#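 Drug-selected KB-V1 cells, grown in DMEM lacking phenol red with 10% FBS, receive compound titrations; after three days at 37 degrees C, surviving cell ATP is quantified by CellTiter-Glo luminescence and responses normalized and curve-fitted.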
# HT1080NT lethal – kills 2HG-producing HT-1080-NT fibrosarcoma cells; AID 686970; Potency, µM (series often up to 46.1 µM), for inactives: at the top dose activity, negative = less viability, usual class: cytotoxic; 360,000 tested, 1.6% active; HT-1080-NT fibrosarcoma viability, CellTiter-Glo ATP luminescence, 48 h;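 note: NT is the 2HG producing partner of a matched IDH1 knockdown line; 0% = DMSO-treated cells and -100% = media-only wells without cells; nearly all actives have a fitted effect of over 55% in size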
#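 Luminescent CellTiter-Glo readout after 48 hours of compound exposure at 37 degrees C defined viability of HT-1080-NT cells. Activity was normalized to DMSO wells and cell-free media wells; concentration-response curves were fitted and assigned curve classes.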
# MCF10A rerep – induces DNA re-replication in MCF 10a normal breast cells. MCF 10A DNA re-replication, Hoechst nuclear intensity, 48 h. Potency, µM (series often up to 46.1 µM), inactives show at the highest dose activity, positive = re-replication, hits mostly activators. 350,000 tested, 2.9% active. AID 624296; note: % of control where 0% means no effect; nearly all actives have a fitted effect of over 50% in size
# SW480 rereplic – inducers of DNA re-replication in SW480 colon cancer cells; SW480 DNA re-replication, Hoechst DNA content imaging, 48 h; Potency, µM (top dose mostly 46.1 µM), for inactives: at the highest dose re-replication activation, most hits filed as activators; 340,000 tested, 1.8% active; note: % of control where 0% means no effect; nearly all actives have a fitted effect of over 55% in size
#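 Readout is total intensity of Hoechst-stained nuclei, excited at 405 nm and collected at 500-530 nm. Compound treatment lasted 48 hr at 37 C in 5% CO2 before staining.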
# HT1080 IDH1KD tx – toxicity to HT-1080 IDH1 knockdown cells (counter line). HT-1080 IDH1 knockdown viability, ATP luminescence, 48 h. 360,000 tested, 2% active. AID 686971. Potency, µM (series often up to 46.1 µM), without a hit: top-dose activity, negative = toxicity, most hits filed as cytotoxic;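 note: 0% = DMSO wells and -100% = cell-free medium wells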
#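 Luminescent ATP read-out (CellTiter-Glo, 10 min at room temperature) after 48 h compound exposure at 37 °C gave viability of IDH1-knockdown HT-1080 cells. Activity was normalised to DMSO and cell-free wells, then fitted as concentration-response curves.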
# Numbers without * were called inactive; i = inactive; ? = inconclusive; · = no result shown; ! = not active in a repeat; [ ] = remark or other dose. Calls come from the whole dose curve; as a rule, active = well fitted curve in the direction sought with a large enough effect; inconclusive = small, poorly fitted or top-dose-only effect, or another doubt; inactive = no such curve, though single readings can be large; an effect the other way counts as inactive or inconclusive. Potency is the fitted concentration of half-maximal effect.
SMILES,KB-3-1 cytotox,KB-V1 cytotox,HT1080NT lethal,MCF10A rerep,SW480 rereplic,HT1080 IDH1KD tx
Cc1ccc(-c2noc(CCC(=O)N3CCN(c4cc(C)ccc4C)CC3)n2)cc1,i,i,5.4%,20.6µM*,-8.2%,2.3%
O=C(OCC(=O)N1CCN(S(=O)(=O)c2ccc(Cl)cc2)CC1)C1CCC1,i,i,-0.1%,-1.0%,-0.4%,2.5%
O=c1[nH]c(SCc2cccc(F)c2)nc2c1CCCC2,i,14.6µM*,-2.0%,12.2%,-10.6%,1.2%
Fc1cccc(CSc2nnc3c(n2)[nH]c2ccccc23)c1,i,i,-0.1%,-10.3%,-18.4%,-0.6%
CNC(=O)c1cc(C(=O)c2ccc(F)cc2Cl)c[nH]1,i,i,0.1%,0.8%,-21.3%,-5.9%
Cc1cc(NC(=O)Cn2cnc3sc(C)c(-c4ccccc4)c3c2=O)no1,i,20.6µM*,-6.6%,?,-3.2%,-14.8%
COc1ccccc1C1=NC(c2ccc(F)cc2)N=C1C (configuration not stated),18.4µM*,?,-9.1%,8.2%,3.6%,-12.1%
CS(=O)(=O)N(CC(=O)N1CCCCCC1)Cc1ccc(Cl)cc1,i,5.17µM*,5.1%,2.6%,-3.2%,4.0%
CSc1ccc(/C=C/c2nc3ccccc3n2S(=O)(=O)c2cccc(Cl)c2)cc1,14.6µM*,i,·,·,·,·
CCS(=O)(=O)c1ccc2oc(SCC(=O)NCc3ccccc3)nc2c1,i,i,5.8%,2.9%,-6.7%,16.2%
CC(=NCCc1c(C)[nH]c2ccc(OC(F)(F)F)cc12)C1=C(O)CC(c2ccccc2)CC1=O (configuration not stated),4.61µM*,?,?,8.2µM*,8.2µM*,?
O=S(=O)(N/N=C1\CC(c2ccccc2)Oc2ccccc21)c1ccccc1 (configuration not stated),i,i,-9.4%,1.9%,7.9%[9.22 µM],-11.1%
O=C(c1cccc(S(=O)(=O)Nc2ccccc2Cl)c1)N1CCCCCC1,i,18.4µM*,-4.0%,7.8%,3.1%,2.7%
C/C(CC(=O)Nc1ccc(C)c(Cl)c1)=N\NC(=O)Cc1ccccc1,i,?,-1.1%,5.4%,15.0%,-5.7%
Cc1c(/C=N/NC(=O)c2ccc(O)cc2)c2ccccn2c1C(=O)c1ccc(F)cc1,?,18.4µM*,?,29.0%,-10.3%,?
O=C(Nc1nccs1)c1cn2ccccc2n1,i,i,0.9%,-0.8%,?,-5.7%
COc1ccccc1N1C(=O)Cc2ccccc2C1=O,i,i,11.2%,-1.3%,-7.7%,12.6%
COc1ccc(C(=O)/C=C/C(=O)N(Cc2ccccc2OC)C(C(=O)NC2CCCCC2)c2ccncc2)c(O)c1 (configuration not stated),?,?,?,?,11.0%,?
Cc1ccc(CC(=O)NCc2ccc(F)cc2)cc1,?,?,9.2µM*,?,18.4µM*,7.31µM*
Cc1nc2scc(C)n2c(=O)c1S(=O)(=O)Nc1ccc(N2CCN(C(=O)C(C)C)CC2)cc1,?,i,?,?,-0.6%,-27.8%
CCSc1nc(-c2ccc(OC)cc2)cc(-c2ccccc2)c1C#N,i,i,0.1%,?,-2.9%,8.4%
CC(=O)Nc1cccc(-c2nnc(SCC(=O)c3ccc([N+](=O)[O-])cc3)o2)c1,i,i,·,·,·,·
CCOC(=O)N1CCN(CC(=O)Nc2c(C(=O)OC)[nH]c3ccc(Cl)cc23)CC1,16.4µM*,2.31µM*,-24.8%,28.8%,1.6%,-4.8%
CCc1ccc(N2C=C(C(=O)OC)C(c3ccc(OC)cc3)C(C#N)=C2N)cc1 (configuration not stated),?,18.4µM*,?,·,·,?
CCN(CC)CCNC(=O)c1cc2c(=O)[nH]c3ccc(C)cc3c2s1,i,?,·,·,·,·
SMILES,KB-3-1 cytotox,KB-V1 cytotox,HT1080NT lethal,MCF10A rerep,SW480 rereplic,HT1080 IDH1KD tx
O=C(C[n+]1cc(-c2ccc(F)cc2)n2c1CCC2)Nc1nc(-c2ccc(F)cc2)cs1,?,i,4.5%,?,-8.4%,5.7%
COC(=O)CCSc1cc(NCCCOC(C)=O)c([N+](=O)[O-])c2nonc12,i,i,·,·,·,·
C=CCSc1nc2ccccc2n1Cc1nnc(-c2cccs2)o1,i,6.51µM*,-4.8%,1.2%,-1.2%,-0.4%
COc1cccc(NC(=O)CC2SC(=Nc3ccccc3)NC2=O)c1 (configuration not stated),i,16.4µM*,2.7%,-7.3%,-5.7%,2.2%
Cc1cc(C(=O)NC2CCCCC2)c(C)o1,i,i,16.4%,10.0%,-4.6%,10.0%
COc1cc(S(=O)(=O)Nc2ccccc2C)ccc1Cl,i,i,-8.8%,1.2%,-5.0%,-1.4%
CCOC(=O)c1c2ccc(OCC(=O)N/N=C/c3ccc(C)cc3)cc2n2ccccc12,?,?,11.6%,2.59µM*,?,18.4%
Cc1cc(Cl)ccc1OCC(=O)NCc1ccncc1,i,?,9.3%,-7.5%,-3.5%,9.8%
CC(C)Oc1ccccc1/C=N/NC(=O)c1ccc(F)cc1,i,i,-1.2%,-18.8%,-46.4%,-1.7%
O=C(CSc1c2c(nc3cc(Cl)ccc13)CCCC2)NCCCN1CCOCC1,i,i,?,23.1µM*,?,?
CSC1=NC(C(Cl)(Cl)Cl)N=C(c2ccccc2)N1 (configuration not stated),3.26µM*,5.8µM*,?,?,?,20.6µM*
COc1cc(/C=C/C(=O)c2ccc(F)cc2)cc(OC)c1OC,i,?,23.1µM*,?,18.4µM*,18.4µM*
CCOC(=O)c1sc(NC(C)=O)nc1-c1ccccc1,i,i,-5.7%,-2.9%,-1.0%,7.3%[9.24 µM]
CC(=O)Nc1ccc(C2=CC(=O)C[C@H](c3ccc(Cl)cc3)C2)cc1,i,i,-12.0%,18.4µM*,?,-17.6%
COc1ccc(C(CNC(=O)C(CCSC)NC(=O)c2ccccc2Cl)N2CCCCC2)cc1 (configuration not stated),i,23.1µM*,-2.6%,3.1%,-0.4%,-2.3%
C/C(=N\NC(=O)c1c([N+](=O)[O-])c(C)nn1C)c1ccc(NC(=O)C2CCCC2)cc1,0.461µM*,6.51µM*,0.461µM*,0.411µM*,5.8µM*,0.326µM*
CCOC(=O)N1CCN(C(C(=O)NC2CCCC2)c2ccco2)CC1 (configuration not stated),i,?,-2.0%,·,·,2.9%
